# From PubChem BioAssay (EPA / NIEHS)
# Inconclusive results are not listed. Calls of active or inactive are those of the source. The calls were made as follows, unless noted: active = hit-call score of the fitted dose curve at least 0.9, where 1 is the maximum; inactive = score below 0.9.
# Experiments:
# [1] = CCTE_Simmons_MITO_inhib_resp_rate: CCTE's HepG2 Seahorse XF Respirometric Screening Assay at Inhibited Respiratory State [full ETC block], Simmons Lab (AID 2284006); settings: actives raise or lower the signal
# Method in brief: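 HepG2 cells on Seahorse XF96; oxygen consumption measured after test compound, then FCCP, then rotenone/antimycin A injections over 72 min. Test chemicals at 7 concentrations, 125 nM–100 uM final. OCR fitted bidirectionally versus DMSO.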
# [2] = CCTE_Simmons_MITO_viability: CellTiter-Glo Viability Assessment for CCTE's HepG2 Seahorse XF Respirometric Screening Assay [post-hoc], Simmons Lab (AID 2284007; active = hit-call score of the fitted dose curve at least 0.9, where 1 is the maximum)
# Method in brief: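 HepG2 cells from the Seahorse XF respirometry run were exposed 90 min to a 7-point series, 125 nM–100 uM final, DMSO vehicle; ATP content then read by luciferase luminescence. Three biological replicates, technical singles; loss of signal fitted versus DMSO.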
# [3] = CCTE_Shafer_MEA_acute_spike_number: CCTE's Neural Acute Assay for Total Number of Spikes, Shafer Lab (AID 2284008);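 as to AC50: curve fitted for decrease in spike count so AC50 reflects inhibitors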
# Method in brief: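 Using an adaptive detector set to 8x rms noise, spikes were counted in 40-min windows before and after compound addition (0.03-40 uM) to rat cortical networks at 37 C; the well-level change from baseline was analysed relative to DMSO.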
# [4] = CCTE_Shafer_MEA_acute_firing_rate_mean: CCTE's Neural Acute Assay for Mean Firing Rate, Shafer Lab (AID 2284009);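 also: analyzed for loss of signal so actives lower firing rate relative to DMSO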
# Method in brief: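 Read-out: well-mean spike rate (spikes/recording length/electrodes), % change from 40 min pre-dose baseline to 40 min with compound. Rat cortical cultures, DIV 13 or 15, 37 C; 0.03-40 uM; DMSO as negative control.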
# [5] = CCTE_Harrill_HTTr_Viability_MCF7: CCTE's 6-hour Cell Viability Assessment for the High-Throughput Transcriptomics (HTTr) Platform, in MCF-7 cells cultured in DMEM + 10% fetal bovine serum, Harrill Lab (AID 2284010)
# Method in brief: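 Membrane integrity was scored by high-content imaging of propidium iodide dye exclusion after a 6 h exposure across an eight-point dilution series. Data were fitted bidirectionally relative to DMSO as negative control and baseline.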
# [6] = CCTE_Harrill_HTTr_Apoptosis_MCF7: CCTE's 6-hour Apoptosis Assessment for the High-Throughput Transcriptomics (HTTr) Platform, in MCF-7 cells cultured in DMEM + 10% fetal bovine serum, Harrill Lab (AID 2284011)
# Method in brief: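 Apoptosis in MCF-7 cells grown in DMEM with 10% fetal bovine serum was scored after a six hour exposure by high content imaging of caspase-3/7 activation (CellEvent Caspase 3/7 Green), with DMSO serving as negative control and baseline.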
# [7] = CCTE_Harrill_HTTr_CellCount_MCF7: CCTE's Cell Proliferation Assessment for the High-Throughput Transcriptomics (HTTr) Platform, Harrill Lab (AID 2284012; active = hit-call score of the fitted dose curve at least 0.9, where 1 is the maximum;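 also: cells exposed to compound for six hours; intended direction is loss of nuclei count meaning fewer cells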)
# Method in brief: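 MCF-7 cells were exposed for 6 h to an eight-point dilution series; Hoechst-labeled nuclei were counted by high content imaging. Curves were fitted bidirectionally against DMSO as negative control and baseline, with signal loss indicating reduced cell count.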
# [8] = CCTE_Shafer_MEA_acute_burst_number: CCTE's Neural Acute Assay for Single-Electrode Bursts, Shafer Lab (AID 2284013)
# Method in brief: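 Rat cortical cultures, DIV 13/15; 40 min baseline, then 40 min with compound 0.03-40 uM, 37 C. Spikes: 300-5000 Hz band-pass, threshold 8x rms noise. Readout = % change in single-electrode bursts vs baseline, loss-of-signal fit.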
# [9] = CCTE_Shafer_MEA_acute_burst_duration_mean: CCTE's Neural Acute Assay for Mean Burst Duration, Shafer Lab (AID 2284014);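 also: hits are decreases in mean burst duration relative to DMSO controls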
# Method in brief: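 Primary rat cortical neurons on 16-electrode MEA wells, treated on DIV 13 or 15 with compound (0.03-40 uM; ≥3 wells each). 40-min baseline and 40-min exposure recordings at 37 C; percent change in mean burst duration per well versus DMSO.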
# [10] = CCTE_Shafer_MEA_acute_per_burst_spike_number_mean: CCTE's Neural Acute Assay for Average Number of Spikes Per Burst, Shafer Lab (AID 2284015);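 also: hits are decreases in mean spikes per burst versus baseline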
# Method in brief: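 Percent change in mean spikes per single-electrode burst is compared between a 40 min baseline and a 40 min recording with compound (0.03-40 uM). Cultures were rat cortical neurons on MEA plates at DIV 13 or 15, recorded at 37 C, with DMSO as the negative control.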
# [11] = CCTE_Shafer_MEA_acute_interburst_interval_mean: CCTE's Neural Acute Assay for Mean Interburst Interval, Shafer Lab (AID 2284016);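 also: percent change of mean interburst interval versus each well's own pre-dose baseline; curves fitted for decrease in interburst interval relative to DMSO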
# Method in brief: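 Percent change in mean single-electrode interburst interval was calculated per well from 40 min recordings before and after compound (0.03-40 uM). Recordings were made at 37 C on rat cortical cultures at DIV 13 or 15, with spikes detected at 8x rms threshold.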
# [12] = CCTE_Shafer_MEA_acute_burst_percentage_mean: CCTE's Neural Acute Assay for Percentage of Spikes in a Burst, Shafer Lab (AID 2284017);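 also: curve fitted for loss of signal so potency reflects decreased burst percentage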
# Method in brief: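 Well-level mean burst percentage from a 40-min recording after compound (0.03-40 uM) expressed as percent change from a 40-min baseline at 37C. Cultures: primary rat cortical neurons on MEA, dosed on DIV 13 or 15; fitted downward relative to DMSO.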
# [13] = CCTE_Shafer_MEA_acute_burst_percentage_std: CCTE's Neural Acute Assay for Standard Deviation of Burst Percentage, Shafer Lab (AID 2284018);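 also: fitted in the negative direction so actives lower burst percentage SD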
# Method in brief: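 Primary rat cortical neurons on 16-electrode MEA wells were recorded 40 min at baseline (DIV 13 or 15), then 40 min after compound (0.03-40 uM), at 37 C. Well value is SD across electrodes of spikes-in-bursts/total spikes; endpoint is percent change, DMSO-referenced.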
# [14] = CCTE_Shafer_MEA_acute_per_network_burst_spike_number_mean: CCTE's Neural Acute Assay for Average Number of Spikes in a Network Burst, Shafer Lab (AID 2284019);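 as to AC50: curve fitted for loss of signal so actives reduce spikes per network burst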
# Method in brief: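 Primary rat cortical neurons on 16-electrode MEA wells, DIV 13 or 15, 37 C; 40-min baseline then 40-min recording with compound (0.03-40 uM). Spikes per network burst (total spikes/number of bursts) expressed as percent change from baseline, DMSO reference.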
# [15] = CCTE_Shafer_MEA_acute_per_network_burst_spike_number_std: CCTE's Neural Acute Assay for Standard Deviation of Number of Spikes in a Network Burst, Shafer Lab (AID 2284020);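 also: fitted for decrease in spike-number SD versus DMSO so actives lower it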
# Method in brief: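 Primary rat cortical neurons on 48-well MEAs (16 electrodes/well) recorded at DIV 13 or 15: 40-min baseline, then 40 min with compound (0.03-40 uM), 37 C. Value is percent change in SD of spikes per network burst, relative to DMSO.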
# [16] = CCTE_Shafer_MEA_acute_network_burst_percentage: CCTE's Neural Acute Assay for Percentage of Network Bursts, Shafer Lab (AID 2284022);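 also: curves fitted for loss so actives lower network burst percentage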
# Method in brief: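 On DIV 13 or 15, at least three wells of rat cortical neurons per compound are dosed at 0.03-40 uM. Spontaneous firing is detected at 8x rms noise for 40 min before and after dosing at 37 C. The percent change in network-burst spike share is reported.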
# [17] = CCTE_Shafer_MEA_acute_cross_correlation_area: CCTE's Neural Acute Assay for Area of Cross Correlation, Shafer Lab (AID 2284024);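 also: area under pooled inter-electrode spike cross-correlation near zero lag as percent change from own baseline; curves fitted for loss of cross-correlation area so actives lower synchrony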
# Method in brief: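 Extracellular recordings from cultured rat cortical neurons measure network synchrony as cross-correlation area; each well's post-compound value (0.03-40 uM, 40 min) is compared with its own 40 min baseline to give percent change.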
# [18] = CCTE_Shafer_MEA_acute_cross_correlation_HWHM: CCTE's Neural Acute Assay for Cross Correlation at Half Width at Half Maximum, Shafer Lab (AID 2284026);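 also: percent change per well from pre-dose baseline in spike cross-correlogram half width; hits are a decrease in cross-correlogram half width relative to DMSO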
# Method in brief: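 Percent change in cross-correlogram half width at half maximum, narrower meaning more synchrony, was derived per well from paired 40-min recordings before and during exposure to 0.03-40 uM compound in rat cortical cultures at 37 C.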
compound,measurement,setting,value
CCC(C)(C)c1ccc(O)c(C(C)(C)CC)c1,outcome,[1],inactive
same,outcome,[2],inactive
same,AC50,[3],4.73 µM (active)
same,AC50,[4],4.69 µM (active)
same,AC50,[5],42.1 µM (active)
same,outcome,[6],inactive
same,outcome,[7],inactive
same,AC50,[8],5.29 µM (active)
same,outcome,[9],inactive
same,AC50,[10],20 µM (active)
same,outcome,[11],inactive
same,AC50,[12],7.93 µM (active)
same,AC50,[13],32.6 µM (active)
same,AC50,[14],8.12 µM (active)
same,AC50,[15],6.52 µM (active)
same,AC50,[16],36.6 µM (active)
same,outcome,[17],inactive
same,AC50,[18],9.83 µM (active)
C[C@]12CCC(=O)C[C@@H]1CC[C@@H]1[C@@H]2CC[C@]2(C)[C@@H](O)CC[C@@H]12,outcome,[1],inactive
same,outcome,[2],inactive
same,AC50,[3],20 µM (active)
same,AC50,[4],20 µM (active)
same,outcome,[5],inactive
same,outcome,[6],inactive
same,outcome,[8],inactive
same,outcome,[9],inactive
same,outcome,[10],inactive
same,outcome,[11],inactive
same,AC50,[12],30.5 µM (active)
same,AC50,[13],31.1 µM (active)
same,outcome,[14],inactive
same,outcome,[15],inactive
same,outcome,[16],inactive
same,outcome,[17],inactive
same,AC50,[18],33.3 µM (active)
C=C(C)C#N,outcome,[5],inactive
same,outcome,[6],inactive
CC(=O)OC(c1ccccc1)C(Cl)(Cl)Cl (stereo not drawn),outcome,[3],inactive
same,outcome,[4],inactive
same,outcome,[5],inactive
same,outcome,[6],inactive
same,outcome,[7],inactive
same,outcome,[8],inactive
same,outcome,[9],inactive
same,outcome,[10],inactive
same,outcome,[11],inactive
same,AC50,[12],15 µM (active)
same,outcome,[13],inactive
same,outcome,[14],inactive
same,outcome,[15],inactive
same,outcome,[16],inactive
same,outcome,[17],inactive
same,AC50,[18],24.9 µM (active)
